tested on: E18 rat cortical neuron-glia co-culture; assay: myelination (MBP fiber length per Olig2+ nucleus), % of 1 µM DAPT response (DMSO = 0) (% of DAPT); higher = more myelination, active = 50 or more; details: 5 µM; treatment time: 8 days (DIV5-DIV13)
How it was run: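 Rat cortical co-cultures from E18 tissue were dissociated with papain and plated at 20,000 cells/well on 96-well plates coated with poly-d-lysine/laminin. From DIV5 to DIV13, library compounds were added at 1 or 5 µM in myelination medium. After fixation in 4 % paraformaldehyde, cultures were immunostained for MBP and Olig2 and counterstained with DAPI, and four 10X fields were analysed in each of duplicate wells. The myelination value is the length of continuous straight MBP fibers per Olig2+ nucleus, normalised so that 0.1 % DMSO is 0 and a 1 µM positive control is 100.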

SMILES | myelination
Cc1c2oc3c(C)ccc(C(=O)N[C@@H]4C(=O)N[C@H](C(C)C)C(=O)N5CCC[C@H]5C(=O)N(C)CC(=O)N(C)[C@@H](C(C)C)C(=O)O[C@@H]4C)c3nc-2c(C(=O)N[C@@H]2C(=O)N[C@H](C(C)C)C(=O)N3CCC[C@H]3C(=O)N(C)CC(=O)N(C)[C@@H](C(C)C)C(=O)O[C@@H]2C)c(N)c1=O [Dactinomycin] | < -33.5 (inactive)
O=C(NCC1CCCCN1)c1cc(OCC(F)(F)F)ccc1OCC(F)(F)F (stereo unspecified) [Flecainide] | < -49.1 (inactive)
CC(C)(C)NC(=O)[C@@H]1C[C@@H]2CCCC[C@@H]2CN1C[C@@H](O)[C@H](Cc1ccccc1)NC(=O)[C@H](CC(N)=O)NC(=O)c1ccc2ccccc2n1 [Saquinavir] | < -37.3 (inactive)
Cc1cccc(CN2CCN(C(c3ccccc3)c3ccc(Cl)cc3)CC2)c1 (stereo unspecified) [Meclizine] | < -51.3 (inactive)
CC(C)c1ccc2c(c1)c(SC(C)(C)C)c(CC(C)(C)C(=O)O)n2Cc1ccc(Cl)cc1 | < -35.1 (inactive)
C[C@@H]1C[C@H]2[C@@H]3CCC4=CC(=O)C=C[C@]4(C)[C@@]3(F)[C@@H](O)C[C@]2(C)[C@@]1(O)C(=O)CO [Dexamethasone] | < -84.9 (inactive)
Nc1nc(O)c2ncn(CCC(CO)CO)c2n1 [Penciclovir] | < -37.3 (inactive)
COc1cccc2c1C(=O)c1c(O)c3c(c(O)c1C2=O)C[C@@](O)(C(=O)CO)C[C@@H]3O[C@H]1C[C@H](N)[C@H](O)[C@H](C)O1 [Doxorubicin] | < -69.3 (inactive)
CSc1ccc2c(c1)N(CCC1CCCCN1C)c1ccccc1S2 (stereo unspecified) [Thioridazine] | < -29.5 (inactive)
OCCN1CCN(CCCN2c3ccccc3Sc3ccc(C(F)(F)F)cc32)CC1 [Fluphenazine] | < -37.3 (inactive)
C[C@@H]1CN(CCCn2c3ccccc3c3ccccc32)C[C@H](C)N1 [Rimcazole] | < -33.5 (inactive)

— the supplement of paper PMC4840960
